# Screening results as filed in PubChem BioAssay.
# VCAM1 TNFa pot: enhances TNF alpha induced VCAM1 expression in HUVEC. activation, % at 2 µM. hit rate 0.19% among 93,000. AID 808. HUVEC TNFa-stimulated VCAM-1 immunofluorescence, high-content imaging; scaled per plate to unstimulated/TNFa-only wells;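 active = activation above the screen mean plus 3 SD, with well images confirming the hit on visual review, cut at about 28% in these data, passing the limit was not always enough; inconclusive = activation above that limit but images do not confirm it; inactive = activation not above that limit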;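 also: signal is the number of cytoplasmic VCAM-1 stained grains per positive cell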
# VCAM1 pot confirm: enhancers of VCAM1 induction in HUVEC – imaging, triplicate retest, confirmation | shares compounds with VCAM1 TNFa pot | AID 1034 | HUVEC TNFa-stimulated VCAM-1 immunofluorescence imaging | 230 tested, under 10 active | activation, % at 2 µM;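 active = activation above 30% in triplicate retests at 2 µM, then confirmed by visual review of the well images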;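 also: scaled per plate between unstimulated and TNFa-stimulated DMSO control wells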
# Starred values were filed as active, the others as inactive; ? = inconclusive. This is one part of a sample in which hits are shown more often than they occur.
SMILES,VCAM1 TNFa pot,others
CC1=C(C(=O)OCc2ccccc2)C(c2ccoc2)C(C#N)=C(N)O1 (stereo not given),-4,
C/C=C(\C)CN1CCN(c2ccc(C)cc2)CC1,-8,
O=C(NCC1CCCO1)C1CCC(=O)N1Cc1ccccc1Cl (stereo not given),6,
CC(C)c1cc(C(=O)NCc2ccco2)no1,-10,
CC1CCN(c2ccccc2NC(=S)NC(=O)c2ccco2)CC1,-6,
COC(=O)C1=C(C(=O)OC)SC(=C2C(=S)C(C)(C)N(C(=O)CC(C)C)c3ccccc32)S1,-8,
CCOC(=O)Cc1csc(NC(=O)c2ccc(C)o2)n1,-6,
O=C(O)C1CCN(S(=O)(=O)/C=C/c2ccccc2)CC1,-8,
Cc1cc2n(n1)SC(Nc1cc(Cl)ccc1Cl)N2 (stereo not given),-21,
COC(=O)C(NC(=O)c1ccc(C)cc1)(Nc1cccc(C)n1)C(F)(F)F (stereo not given),-17,
COCCNC(=O)CC(c1ccccc1)c1ccccc1,11,
O=c1cc(C(Cl)(Cl)Cl)oc2c1ccc1ccccc12,-80,
CCOC(=O)CN1C(=O)C(=O)c2cccc(C)c21,-10,
C=C(C)CSc1nc(C)c(Cc2ccccc2)c(=O)[nH]1,-2,
COc1cccc(C2C(C(C)=O)=C(O)C(=O)N2CCc2c[nH]c3ccccc23)c1 (stereo not given),-2,
COc1ccc(CSc2nnnn2C)cc1F,-4,
CC1=C([N+](=O)[O-])C(c2cccc(Br)c2)C2=C(N1)c1ccccc1C2=O (stereo not given),-93,
O=C(O)c1cn(C2CC2)c2cc(N3CCOCC3)c(F)cc2c1=O,-5,
CCOC(=O)CC(=O)CSc1nc2c(C)c(C)ccc2cc1C,51*,VCAM1 pot confirm=-10
Cc1ccc2c(c1)-c1ccccc1S(=O)(=O)N2,32*,VCAM1 pot confirm=-4
Cc1cccc(/C(N)=N/OC(=O)c2ccco2)c1,2,
CCC1CCCCN1C(=O)CSc1nnc(-c2ccc3c(c2)OCCO3)o1 (stereo not given),-8,
COC(=O)Cn1cc(C(=O)C2CC2)c2ccccc21,54*,VCAM1 pot confirm=-11
